Screening data (PubChem BioAssay)
G9a block = G9a (human) methyltransferase inhibition; Q96KQ7; G9a H3K9 monomethylation, AlphaScreen, 2 h; Potency, µM (top dose mostly 102 µM), inactives show at the top dose activity, negative = inhibition, actives largely listed as inhibitors; 8.8% of 350,000 active; AID 504332; further: potency means the concentration at half of the fitted maximal effect; nearly all actives have a fitted effect of over 75% in size
Target sequence (Q96KQ7 913-1193 limits assumed): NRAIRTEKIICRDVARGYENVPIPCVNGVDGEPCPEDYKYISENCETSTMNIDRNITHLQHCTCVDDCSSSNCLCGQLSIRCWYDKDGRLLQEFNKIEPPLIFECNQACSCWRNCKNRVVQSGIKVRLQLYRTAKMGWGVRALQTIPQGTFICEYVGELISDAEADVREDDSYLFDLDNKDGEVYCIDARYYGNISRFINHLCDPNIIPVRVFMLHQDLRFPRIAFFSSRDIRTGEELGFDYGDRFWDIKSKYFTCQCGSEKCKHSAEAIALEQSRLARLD
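Quantitative HTS format: methyltransferase activity on a biotin-tagged H3K9 peptide is measured by AlphaScreen, using a rabbit anti-monomethyl-H3K9 antibody with streptavidin donor and anti-IgG acceptor beads. Final levels are 20 nM enzyme, 500 nM peptide, 20 uM SAM; 2 h RT.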
Coupling enz = inhibits coupling enzyme system, counter-screen for aldolase hits; coupling enzyme system counterscreen, AmpLite Red fluorescence; activity change, negative = inhibition, % at 58.2 µM, hits read low; 0.67% of 290,000 active; AID 2472; in the data active means activity change below about -30%
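Final compound at 57.5 uM, incubated 10 min at RT with coupling enzyme reagent (glyceraldehyde-3-phosphate), then 20 min with substrate and AmpLite Red detection. Fluorescence read at 525/598 nm; tests interference with the coupling assay, not aldolase inhibition.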
Tau fluor cs = counter-screen for tau fibril formation inhibitors; Potency, µM (series often up to 57.7 µM), without a hit: at the top dose activity change, negative = decrease; 0.93% of 280,000 active; tau K18 P301L Alexa594 fluorescence, heparin fibrillization; further: potency means the concentration at half of the fitted maximal effect; nearly all actives have a fitted effect of over 55% in size
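Human K18 P301L tau (15 uM unlabeled plus 0.24 uM Alexa 594-labeled, final) in 100 mM sodium acetate pH 7 was mixed with compound and 20 uM heparin and incubated 6 hr at 37 C.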
Sfp PPTase inh = blocks B. subtilis Sfp PPTase activity; Q9F4F7; Biochemical Sfp PPTase activity, qHTS; Potency, µM, for the others: largest response in the series, negative = inhibition, hits mostly inhibitors; 3.5% of 310,000 active; AID 1490;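 further: the enzyme is Sfp with the accession as filed and its product quenches rhodamine fluorescence; potency means the concentration at half of the fitted maximal effect; 0% = enzyme reaction without inhibitor and -100% = no enzyme wells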
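After 15 min at room temperature with compound, 15 nM Sfp received 5 uM rhodamine-CoA plus 12.5 uM BHQ-2-ybbR (50 mM Hepes pH 7.6, 10 mM MgCl2). Rate came from the fluorescence difference over 30 min, ex 525/em 598 nm.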
Tau fibril FP = blocks human tau fibril formation measured by polarization; P10636; K18 P301L tau heparin fibrillization, Alexa594 FP, 6 h; Potency, µM (doses to about 57.7 µM), for inactives: at the highest dose activity, negative = inhibition, usual class: inhibitors; 0.39% of 280,000 active; AID 1468; further: potency means the concentration at half of the fitted maximal effect; nearly all actives have a fitted effect of over 55% in size
Target sequence (P10636 561-689 P618L limits assumed): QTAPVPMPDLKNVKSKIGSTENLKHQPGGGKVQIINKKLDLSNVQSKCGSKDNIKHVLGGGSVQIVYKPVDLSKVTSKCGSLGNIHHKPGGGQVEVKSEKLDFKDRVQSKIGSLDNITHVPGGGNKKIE
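Read-out: fluorescence polarization of Alexa 594-labeled tau (0.24 uM), 555 nm excitation, 632 nm emission. Mixtures held 15 uM unlabeled K18 P301L, compound and 20 uM heparin, pH 7 acetate buffer, incubated 6 hr at 37 C.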
Tau ThT inhib = inhibitors of human tau fibril formation, thioflavin T binding. 2.1% of 270,000 active. Potency, µM (series often up to 57.4 µM), for the others: at the top dose activity, negative = inhibition, actives largely listed as inhibitors. P10636. recombinant tau K18 P301L (four-repeat tau fragment), heparin-induced fibrillization, ThT fluorescence; further: potency means the concentration at half of the fitted maximal effect; nearly all actives have a fitted effect of over 55% in size
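Tau K18 P301L fragment (15 uM unlabeled plus 0.24 uM Alexa 594-labeled) in 100 mM sodium acetate pH 7 with compound, fibrillization induced by 20 uM heparin for 6 hr at 37 C. Thioflavin T (30 uM) added, fluorescence read after 1 hr (ex 450, em 510 nm).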
The depositor's hits bear a star; ? = inconclusive; · = not tested or not shown; [ ] = remark or other dose. An excerpt weighted towards active compounds, which were near 11% of everything screened. Unless noted, the call rests on the fitted dose curve; in most records, active means well fitted curve in the direction sought with a large enough effect; inconclusive means small, poorly fitted or top-dose-only effect, or another doubt; inactive means no such curve, though single readings can be large; an effect the other way counts as inactive or inconclusive. Unless noted, on the % scale 0 is the no-effect control and ±100 the full control effect.

SMILES	G9a block	Coupling enz	Tau fluor cs	Sfp PPTase inh	Tau fibril FP	Tau ThT inhib
O=[N+]([O-])c1c(Nc2ccccn2)cc(Cl)c2nonc12	0.708µM*	-57.0*	?	7.94µM*	?	·
CCc1c(C)sc(NC(=O)c2noc(C)c2[N+](=O)[O-])c1C#N	39.8µM*	-5.0	-17.7%	50.1µM*	-7.0%	?
CCC(O)CC(C(=O)NNc1ccccc1)C(=O)NNc1ccccc1 (centres undefined)	7.94µM*	4.0	3.8%	4.9%	3.4%	0.4%
COCCN1CCn2c(nc3cc(NC(=O)NC4CCCCC4)ccc32)C1	?	-30.7*	-29.4%	-6.5%	8.4%	?
O=c1oc2ccccc2c(Cl)c1CN1CCCCC1	50.1µM*	0.6	-8.3%	16.3%	-10.4%	?
COc1ccccc1/C=C/c1nc(S(=O)(=O)c2ccccc2)c(NCCN(C)C)o1	?	1.1	·	-1.6%	·	·
Cc1sc(N)nc1C12CC3CC(CC(C3)C1)C2	44.7µM*	-0.6	-29.2%	-12.3%	?	-4.7%
CCc1ccc2c(c1)NC(c1cccnc1)=NC(c1ccc(C(C)(C)C)cc1)=N2	?	·	-26.6%	·	-5.9%	?
CSc1ccc(CNc2ncc(-c3cccc([N+](=O)[O-])c3)n2C)cc1	28.2µM*	-0.1	·	-12.3%	·	·
C=CCN(Cc1nc(-c2ccccc2)no1)C(=O)c1ccco1	-34.6%[59 µM]	1.7	·	9.3%	·	·
CC(C)Cc1nnc(NC(=O)CSc2ccccn2)s1	44.7µM*	4.2	-14.0%	44.7µM*	-5.0%	-15.6%
CCN(Cc1ccccc1)S(=O)(=O)c1ccc(C(=O)N(CCCN(C)C)c2nc3ccc(F)cc3s2)cc1	·	·	·	89.1µM*	·	·
CCOC(=O)c1[nH]c2ccc(OC)cc2c1NC(=O)c1cccc(OC)c1	?	-0.8	?	1.0%	?	-18.1%
COc1ccc(CNC(=O)c2cc(-c3cccs3)on2)cc1	-32.2%	-1.8	-6.6%	-3.8%	3.6%	-4.8%
Cc1ccc(CC2C(=O)N(c3ccccc3)C(=O)C2C)cc1 (centres undefined)	42.6%	5.1	·	18.0%	·	·
CCOC(=O)N1CCC(NC(=O)C2CCN(C(=O)N3CC(C)Oc4ccc(C)cc43)CC2)CC1 (centres undefined)	-5.3%[59 µM]	3.1	4.1%	-2.8%	7.2%	1.4%
O=C(Nc1nnc(SCC(=O)N2CCCC2)s1)C1CC(=O)N(c2ccccc2)C1 (centres undefined)	?	·	·	-7.1%	·	·
OC[C@@H]1[C@@H](c2ccccc2)C(c2cccc(Cl)c2)=NN1c1ccccc1	312.8%	-3.9	17.8µM*[quencher]	19.0%	?	?
CCn1c(=O)c2sccc2n2c(CCCC(=O)N3CCN(c4ccc(OC)cc4)CC3)nnc12	-7.3%[59 µM]	·	-9.9%	·	1.3%	-5.6%
O=S(=O)(Oc1ccccc1N1CCCCC1)c1ccccc1	·	-10.6	-22.1%	-7.9%	1.7%	-7.1%
CC(=O)c1ccc(N2CCN(C(=O)CCc3nnc4n(C)c(=O)c5sccc5n34)CC2)cc1	11.5%[59 µM]	·	-4.9%	·	-1.0%	-8.6%
Cc1ccc(CNC(=O)CSc2c(C(C)C)cnc3c2c(=O)n(C)c(=O)n3C)cc1	6.5%[59 µM]	·	-4.0%	·	-4.3%	1.0%
COc1ccc(S(=O)(=O)N2CCC(C(=O)NCC3CC3)CC2)cc1	25.3%	0.9	·	-11.9%	·	·
O=C1CN(C(=O)Nc2ccccc2Cl)C(c2ccccc2)c2c(sc3c2CCCC3)N1 (centres undefined)	-36.0%[59 µM]	·	-12.6%	·	-0.4%	-5.9%
CCCCCc1nnc(NC(=O)Cc2cccs2)s1	14.1µM*	1.8	-19.8%	-4.5%	2.8%	-26.6%
CCc1c(C)sc(NC(=O)c2cc(-c3ccc(OC)c(OC)c3)on2)c1C#N	7.94µM*	10.6	-4.9%	11.3%	-17.0%	?
COc1ccccc1C(=O)Nc1cc2c(cc1C(=O)O)OCCCO2	2.4%[59 µM]	5.0	·	31.1%	·	·
Cc1ccccc1C(=O)OCC(=O)N(C)c1c(N)n(Cc2ccccc2)c(=O)[nH]c1=O	9.0%[0.501 µM]	·	·	·	·	·
